Experimental data taken from PubChem BioAssay AID493194 (Broad Institute, 2011).
Results with a measured potency or affinity are listed apart. Records with an inconclusive call do not appear.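 Rule for the calls: active = a valid curve of falling signal whose half-effect concentration is at most ten times the top tested dose; inconclusive = flat curve at 30 to 70% inhibition, or poor fit; inactive = signal rise, flat within 30%, or potency beyond limit.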

molecular target: Scavenger receptor class B member 1 (Mus musculus) (UniProt Q61009); test: inhibitors of SR-BI mediated HDL lipid uptake, dose response, ldlA[mSR-BI] cells, fluorescence, cherry pick (AID 493194); details: CHO ldlA[mSR-BI] DiI-HDL uptake fluorescence, 3 h; series mostly up to 35 µM; activity change, negative = inhibition: at the top concentration;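 note: CHO cells lacking LDL receptor and overexpressing mouse SR-BI; cellular uptake of fluorescently labeled HDL measured as cell fluorescence; 0% = median of neutral control wells and -100% = median of positive control wells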
Sequence (Q61009 whole entry, looked up): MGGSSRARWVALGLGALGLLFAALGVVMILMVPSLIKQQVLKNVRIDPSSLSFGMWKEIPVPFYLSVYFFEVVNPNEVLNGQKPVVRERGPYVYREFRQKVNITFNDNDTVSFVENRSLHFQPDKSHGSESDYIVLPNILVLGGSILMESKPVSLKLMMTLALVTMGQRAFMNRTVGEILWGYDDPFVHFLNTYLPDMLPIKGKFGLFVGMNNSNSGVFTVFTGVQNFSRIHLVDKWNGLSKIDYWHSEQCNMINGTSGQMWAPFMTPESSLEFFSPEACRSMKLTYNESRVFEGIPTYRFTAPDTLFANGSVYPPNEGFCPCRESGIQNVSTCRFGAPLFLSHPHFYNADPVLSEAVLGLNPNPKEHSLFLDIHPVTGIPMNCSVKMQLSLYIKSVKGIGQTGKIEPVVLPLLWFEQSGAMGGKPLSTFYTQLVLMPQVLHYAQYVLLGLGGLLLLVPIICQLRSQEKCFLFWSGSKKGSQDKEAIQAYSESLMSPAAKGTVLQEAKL

Activity change, negative = inhibition, inactive:
COc1ccc(CCNC(=O)c2ccc3c(c2)N(Cc2ccc(C)cc2)CCS3)cc1OC 4.2%
CCC(C)(C)NC(=O)C(c1ccc(C)cc1)N(Cc1cccs1)C(=O)c1ccc2c(c1)OCCO2 (stereo unspecified) -5.45%
COCC(C)N1CC(O)=C(c2nc(-c3ccc(Cl)cc3)cs2)C1=N (stereo unspecified) -3.9%
Cc1cccc(N2CCN(C(=O)Cn3cccc3C(=O)c3ccccc3)CC2)c1C -20.2%
CC(C)(C)OC(=O)N1CSC[C@H]1C(=O)NC[C@H](CC(=O)O)c1ccc(Cl)cc1 -4.86%
CCOC(=O)c1cccc(NC(=O)Nc2cc(OC)ccc2OC)c1 -21.1%
CCC(C)C1/C=C\CC(NC(=O)OCC2c3ccccc3-c3ccccc32)CC(=O)N1Cc1ccccc1 (stereo unspecified) -17.9%
Cc1ccc(-c2sc(-c3ccccc3)nc2CC(=O)Nc2ccccc2F)cc1 -23.8%
COC(=O)C1=CN(c2ccc(F)c(F)c2)C=C(C(=O)OC)C1c1ccc([N+](=O)[O-])cc1 -33.5%
CCOC(=O)c1[nH]c2c(c1-c1ccccc1)C(=O)CC(c1ccc(Cl)cc1)C2 (stereo unspecified) 14%
COc1ccc(CCNC(=O)c2ccc3c(c2)N(Cc2ccc(F)cc2)CCS3)c(OC)c1 3.53%
O=C(c1ccc(S(=O)(=O)NCc2ccco2)cc1)N1CCN(Cc2ccccc2)CC1 -36.1%
O=C(NNC(=O)c1ccccc1O)c1ccc(S(=O)(=O)Nc2ccccc2)cc1 -1.35%
COc1cc(NC(=O)c2cc(-n3cnnc3)ccc2Cl)cc(OC)c1 20%
Cc1ccc(CCNC(=O)C2CCN(C(=O)c3sccc3-n3cccc3)CC2)cc1 -1.91%
CCCCC(=O)Nc1cccc(NC(=O)c2ccccc2Br)c1 -29.1%
